Bioassay records: PubChem, several laboratories
Rows were chosen to be rich in hits. Some 2.3% of all compounds tested hit in one or more screens of this group.
SENP8 block-1: inhibitors of human SENP8 protease; hit rate 0.64% among 360,000; recombinant SENP8, Nedd8 substrate fluorescence; inhibition, % at 20 µM; Q96LD8; in the data active means inhibition mostly above about 40%, no sharp cut-off; inactive means mostly below about 27%
Target sequence (Q96LD8 whole entry, looked up): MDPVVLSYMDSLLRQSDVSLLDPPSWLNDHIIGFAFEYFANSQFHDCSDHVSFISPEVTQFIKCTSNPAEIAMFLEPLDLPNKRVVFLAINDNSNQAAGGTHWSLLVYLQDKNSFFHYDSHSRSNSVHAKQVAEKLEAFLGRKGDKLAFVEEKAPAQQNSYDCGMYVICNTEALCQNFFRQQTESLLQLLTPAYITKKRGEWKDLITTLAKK
LGR2 inh: Drosophila LGR2 receptor signaling inhibition; inhibition, % at 9.99 µM; HEK293 LGR2, CRE-luciferase, bursicon-stimulated, 4 h; hit rate 0.35% among 380,000;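 active means drop in luminescence signal, shown as inhibition above about 50% in the replicate tests, limit read from the data, passing the limit was not always enough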;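 further: agonist challenge used bursicon conditioned medium at about half maximal strength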
SENP6 block: inhibitors of human SENP6 protease; inhibition, % at 10 µM; hit rate 1.8% among 330,000; Recombinant SENP6 catalytic domain, aminoluciferin luminescence; AID 2599;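 active means inhibition above about 50% at the single tested dose, limit read from the data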;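 further: plate controls were DMSO wells with enzyme for no effect and DMSO wells lacking enzyme for full effect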
SENP7 block: SENP7 protease inhibition | Q9BQF6 | recombinant SENP7, Z-RLRGG-aminoluciferin luminescence, 40 min | inhibition, % at 5 µM | hit rate 1.5% among 330,000;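 active means inhibition above about 50% at the single test dose, limit read from the data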;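 further: plate controls were DMSO with enzyme for no effect and no enzyme buffer wells for full effect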
Target sequence (Q9BQF6 706-1050 limits assumed): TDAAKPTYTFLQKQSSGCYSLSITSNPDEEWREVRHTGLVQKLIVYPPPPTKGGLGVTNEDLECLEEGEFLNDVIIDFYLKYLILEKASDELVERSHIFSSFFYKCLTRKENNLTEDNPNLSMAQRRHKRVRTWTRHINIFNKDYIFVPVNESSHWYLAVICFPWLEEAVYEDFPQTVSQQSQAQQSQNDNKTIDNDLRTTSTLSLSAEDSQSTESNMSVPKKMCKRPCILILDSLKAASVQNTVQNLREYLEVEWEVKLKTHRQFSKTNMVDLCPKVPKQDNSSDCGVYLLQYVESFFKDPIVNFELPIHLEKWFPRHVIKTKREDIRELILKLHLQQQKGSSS
SENP8 block-2: blocks the human protease SENP8. Q96LD8. purified SENP8, Z-RLRGG-aminoluciferin cleavage, luminescence. inhibition, % at 10 µM. hit rate 1.2% among 330,000. AID 2540; in the data active means inhibition above about 50%
HSP90 refold inh: blocks HSP90-mediated luciferase refolding in reticulocyte lysate; AID 1789; Rabbit reticulocyte lysate, luciferase refolding luminescence, 3 h; hit rate 0.91% among 290,000; inhibition, % at 5.6 µM;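 active means inhibition above the screen-wide mean plus 3 SD, computed separately per campaign, cut at about 16% in these data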;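 further: 0% = DMSO wells and 100% = 60 µM geldanamycin wells; inhibitors lower the luminescence because luciferase stays unfolded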
SENP8 confirm: confirmation of human SENP8 protease inhibitors | shares compounds with SENP7 block | Recombinant SENP8, Z-RLRGG-aminoluciferin luminescence, 60 min | inhibition, % at 12.5 µM | hit rate 40% among 6,200 | AID 488912;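 active means mean inhibition across replicates above about 50%, limit read from the data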
SENP6 conf: human SENP6 inhibition, confirmed; shares compounds with SENP7 block; recombinant SENP6, Z-RLRGG-aminoluciferin luminescence; inhibition, % at 12.5 µM; hit rate 58% among 6,200; AID 488915
SENP7 confirm: confirmation of human SENP7 protease inhibitors; shares compounds with SENP7 block; recombinant SENP7, Z-RLRGG-aminoluciferin luminescence, 40 min; inhibition, % at 12.5 µM; hit rate 69% among 6,200; AID 488917
Casp3 SENP sel: caspase-3 inhibition (SENP selectivity assay) | hit rate 60% among 6,200 | AID 488918 | shares compounds with SENP7 block | purified caspase-3, Z-DEVD-aminoluciferin luminescence, 60 min | inhibition, % at 12.5 µM;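 active means mean inhibition above about 50%, limit read from the data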;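 further: plate controls were enzyme with DMSO for no effect and wells without caspase-3 for full effect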
Luc interf: luminescence interference (SENP counter-screen) | inhibition, % at 12.5 µM | shares compounds with SENP7 block | Pre-incubated SENP8/Z-RLRGG-aminoluciferin, luciferase luminescence interference | hit rate 39% among 6,200;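 active means mean inhibition above about 50% when retested at one dose, limit read from the data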;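 further: plate controls were DMSO wells with completed reaction for no effect and substrate without enzyme for full effect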
* hit, by the source's call; i = inactive; ? = inconclusive; . = no result shown.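 How the source made its calls, unless noted: active means mean inhibition above about 50% in the one-dose retest (limit read from the data); inactive means the rest.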

SMILES	SENP8 block-1	LGR2 inh	SENP6 block	SENP7 block	SENP8 block-2	HSP90 refold inh	SENP8 confirm	SENP6 conf	SENP7 confirm	Casp3 SENP sel	Luc interf
COc1ccccc1C(=O)Nc1nnc(SCC(=O)Nc2ccc3c(c2)oc2ccccc23)s1	-94.6	-77.4	34.1	73.9*	21.8	1.2	19.3	-7.4	11.6	14.0	-0.7
O=C(N/N=C/c1ccc2c(c1)OCO2)c1cccs1	-148.1	-52.4	75.8*	88.6*	83.7*	3.8	91.5*	92.6*	99.8*	94.5*	89.9*
Cc1cc(N2CCCCC2)n2nc(C)c(-c3ccccc3)c2n1	-462.2	.	-6.0	4.5	7.3	-1.8	.	.	.	.	.
CC(C)NC(=O)N[C@H]1C=C[C@@H](CC(=O)NC2Cc3ccccc3C2)O[C@@H]1CO	.	-2.9	.	.	.	.	.	.	.	.	.
Cc1c(O)ccc(C(=O)CN2CCN(Cc3ccccc3)CC2)c1O	-14.4	1.3	-20.7	58.5*	-1.4	-2.5	-12.3	-0.7	-8.6	-3.7	-2.8
O=C(Nc1ccc(Cl)c(Cl)c1)c1ccccc1	8.3	-30.8	89.5*	80.0*	83.9*	.	-25.6	78.7*	95.8*	56.8*	26.9
CSc1nc2ccc(NC(=O)c3ccc(=O)n(C)n3)cc2s1	4.8	-13.1	92.2*	84.1*	71.1*	-1.6	-4.1	30.7	61.4*	54.7*	26.4
CC(=O)Nc1ccc(S(=O)(=O)/N=C2\C(=O)c3ccccc3C([O-])=C2n2cc[n+](-c3ccccn3)c2)cc1	55.5*	5.4	76.8*	35.5	52.8*	6.5	70.2*	87.6*	61.3*	53.7*	4.1
COc1cc(OC)cc(C(=O)Nc2ccc3c(c2)OCCO3)c1	14.5	-38.3	98.4*	95.7*	92.1*	-0.6	-3.8	95.4*	101.8*	96.3*	95.0*
COc1ccc(/C=N/N2CCN(c3ccccc3OC)CC2)cc1Br	19.5	-75.9	59.4*	12.5	32.1	1.1	38.6	41.8	76.2*	18.9	8.4
O=C(c1ccc2nc(N3CCOCC3)sc2c1)N1CCC(Cc2ccccc2)CC1	-0.2	-4.3	-16.6	7.5	-6.4	-2.0	.	.	.	.	.
COc1ccc(C(=O)CC(=O)c2ccc(OC)cc2)cc1	-258.0	-11.1	8.9	-5.1	1.6	3.4	.	.	.	.	.
c1ccc(-c2noc(-c3ccc4c(c3)OCO4)n2)cc1	-7.8	22.9	97.4*	99.6*	92.8*	-0.7	92.4*	87.8*	96.0*	94.4*	31.2
Cc1cc(C)nc(SCC(=O)N/N=C/c2ccc3c(c2)OCO3)n1	-6.3	-40.5	61.7*	4.4	52.4*	-10.4	6.0	9.3	-4.9	1.5	7.1
COc1ccc(C(=O)COC(=O)c2ccco2)cc1	11.9	?	72.4*	54.9*	50.4*	4.0	62.1*	61.5*	85.8*	85.1*	70.9*
Cc1cc2nn(-c3ccccc3)nc2cc1NC(=O)c1cccs1	-60.5	-28.0	13.6	7.1	-15.8	-5.2	.	.	.	.	.
COc1ccc(-c2cc3ccc(O)cc3oc2=O)cc1OC	-382.5	-38.9	98.8*	99.6*	94.9*	-5.6	99.3*	100.3*	103.1*	98.9*	96.0*
COc1ccc(NC(=O)O/N=C/c2ccc(Br)cc2)cc1	28.5	-12.1	16.0	6.0	-6.4	-1.0	.	.	.	.	.
O=C(CCCN1C(=O)/C(=C\c2ccccc2)SC1=S)Nc1ccc(O)cc1C(=O)O	17.0	-2.0	18.6	-12.3	0.3	1.8	.	.	.	.	.
COc1ccc(/C=N/Nc2snc(SC)c2C#N)cc1OC	-271.7	.	61.2*	4.1	18.8	-5.9	6.2	8.2	32.7	11.5	2.6
Cc1ccc(C(=O)O)c(C(=O)Nc2nc3ccccc3s2)c1	15.9	-2.8	69.2*	-1.7	67.2*	-2.4	90.0*	90.8*	100.2*	95.0*	75.5*
Cc1cccc(NC(=O)/C=C/c2cccs2)n1	6.6	.	67.2*	71.5*	36.1	15.8	56.3*	54.6*	84.0*	76.7*	66.0*
CC(C)(C)c1ccc(-c2nc(N)nc(N)n2)cc1	22.0	-27.4	-4.3	-4.7	-2.3	-0.2	.	.	.	.	.
Cc1cc2c(cc1C)CN(c1ccccc1)C2	21.8	-26.6	59.0*	42.7	56.7*	3.8	50.9*	38.7	79.4*	79.1*	69.7*
C[C@@H]1CN([C@@H](C)CO)C(=O)c2cc(NS(=O)(=O)c3ccc(F)cc3)ccc2O[C@@H](C)CCCCO[C@H]1CN(C)S(=O)(=O)c1cccs1	.	-7.5	.	.	.	.	.	.	.	.	.
SMILES	SENP8 block-1	LGR2 inh	SENP6 block	SENP7 block	SENP8 block-2	HSP90 refold inh	SENP8 confirm	SENP6 conf	SENP7 confirm	Casp3 SENP sel	Luc interf
O=C(N[C@H]1CC[C@@H](CCn2cc(C3(O)CCCC3)nn2)O[C@H]1CO)C1CCCCC1	.	-13.1	.	.	.	.	.	.	.	.	.
CN1C(=O)c2cc(NC(=O)NCc3ccccc3)ccc2OC[C@@H]2O[C@@H](CC(=O)O)CC[C@@H]21	.	-3.0	.	.	.	.	.	.	.	.	.
Cc1nc2oc3ccccc3c(=O)c2cc1C(=O)O	-1.3	9.6	7.3	-6.6	-3.8	2.4	.	.	.	.	.
CC(C)CC(=O)NS(=O)(=O)c1ccc(N)cc1	14.7	.	-14.9	-3.9	0.8	3.3	.	.	.	.	.
CC(=O)CSc1nc2cc3c(cc2cc1C#N)OCCO3	-284.1	60.6*	91.4*	97.1*	95.1*	-1.9	83.5*	87.0*	58.1*	86.0*	26.9
COc1ccc(C2=NN(c3ccccc3)C(c3ccc(OC)c(OC)c3)C2)cc1 (stereo not drawn)	-303.8	-53.8	21.0	-12.8	-2.1	4.1	.	.	.	.	.
Cc1oc2ccc(OCc3ccccc3F)cc2c1C(=O)O	12.6	.	76.7*	24.2	53.2*	3.6	60.9*	57.1*	83.1*	73.5*	69.0*
Cc1ccc(-c2cc(-c3ccccc3Cl)[nH]n2)c(O)c1	14.4	.	45.4	45.8	28.0	-0.9	.	.	.	.	.
COc1ccc(C2=Nc3ccccc3OC2)cc1	i	.	70.7*	55.6*	35.3	1.1	98.3*	98.8*	102.5*	94.7*	89.8*
COc1ccccc1NC(=O)N1C[C@@H]2[C@H](c3ccccc31)[C@@H](CO)N2C(=O)C1CC1	.	-21.0	.	.	.	.	.	.	.	.	.
Cc1c(NC(=O)c2cccs2)cccc1NC(=O)c1cccs1	-4.6	2.8	-2.9	13.7	-4.2	-4.3	.	.	.	.	.
Oc1ccc(/C=N/Nc2cccc(Cl)n2)c(O)c1	-34.9	-85.6	97.1*	97.9*	97.5*	-3.8	98.6*	98.9*	102.2*	96.0*	97.6*
